From ChEMBL document CHEMBL4513146, “CO-ADD screening of Karazin Kharkiv National University (Ukraine) compounds” come the findings set out here.

Results with a measured potency or affinity are listed apart.

Assay [1] deals with Klebsiella pneumoniae. The note with it: Concentration 32 ug.mL-1;; ASSAY_TEST Inhibition of Bacterial Growth; detection method Absorption (OD600); MEDIA CAMHB; plate type 384well; NBS; CORNING #3640; time 18 hr.
The test system of assay [2] is Candida albicans. The note with it: Concentration 32 ug.mL-1; ASSAY_TEST Inhibition of Fungal Growth; detection method Absorption (OD530).
Assay [3] deals with Cryptococcus neoformans. The note with it: Concentration 32 ug.mL-1; ASSAY_TEST Inhibition of Fungal Growth; detection method Resazurin; Absorption (OD600-OD570); plate type 384well; NBS; CORNING #3640.

Usually Inhibition stands for the drop in the measured response relative to a control, in per cent. In the case of `CCc1nnc2ccc(S(=O)(=O)N(Cc3ccc(OC)cc3)c3ccc(F)cc3)cn12`, the Inhibition in assay [1] was 10.6%; in assay [2], 0.7%; in assay [3] it was -9.28%.
On the same counts, the results for `COc1ccc(CCn2c(=O)c3sccc3n3c(=O)n(Cc4ccc(F)cc4)nc23)cc1OC` are 6.56%, 11.53% and -31.44%.
On the same counts, the results for `Cc1ccc(NC(=O)Cn2nc3c(Oc4ccccc4)nccn3c2=O)c(Br)c1` are -5.15%, 0.27% and -6.15%.
For `COc1cccc(-n2ccn3c(SCC(=O)Nc4ccccc4Cl)nnc3c2=O)c1`, in that order: 9.92%, 1.92% and -13.6%.
On to `CCc1nnc2c(=O)n(CC(=O)Nc3cccc(C#N)c3)c3ccccc3n12`, for which the Inhibition is 9.63% in assay [1], 5.47% in assay [2] and -28.04% in assay [3].
On the same counts, the results for `COc1ccc(CNC(=O)Cn2nc3c(N4CC(C)CC(C)C4)nccn3c2=O)cc1` (centres undefined) are -3.24%, 4.41% and -8.27%.
As for `COc1cccc(-n2ccn3c(SC(C)C(=O)c4ccc(C)c(C)c4)nnc3c2=O)c1` (centres undefined), the values for the Inhibition in assay [1], in assay [2] and in assay [3] were 3.32%, 2.99% and -3.88%, respectively.
For `COc1cccc(CN(c2cccc(C)c2)S(=O)(=O)c2ccc3nnc(C)n3c2)c1`, in that order: 4.27%, 0.75% and -14.81%.
On the same counts, the results for `CCOc1ccc(C(=O)CSc2nnc3c(=O)n(-c4ccc(F)cc4)ccn23)cc1` are 4.99%, 1.29% and -6.51%.
As to `CCOc1ccc(NC(=O)Cn2nc3c(Oc4ccc(C)cc4)nccn3c2=O)cc1`, the results for the Inhibition in assay [1], in assay [2] and in assay [3] were 5.41%, 0.26% and -8.36%, respectively.
As to `CC(=O)c1cccc(NC(=O)CSc2nnc3ccc(C(=O)Nc4cccc(F)c4)cn23)c1`, the Inhibition in assay [1] is recorded as 7.28%; in assay [2], 5.29%; in assay [3] it was -6.79%.
On the same counts, the results for `O=c1c2sccc2n2c(=O)n(Cc3cccc(F)c3)nc2n1Cc1cccs1` are -6.06%, 36.13% and -19.84%.
Consider `COc1ccccc1N1CCN(C(=O)Cn2nc3c(Sc4cccc(C)c4)nccn3c2=O)CC1`, for which the results for the Inhibition in assay [1], in assay [2] and in assay [3] were -0.72%, 2.52% and -34.84%, respectively.
For `COc1ccc(-n2ccn3c(SCC(=O)N4CCN(c5ccccc5F)CC4)nnc3c2=O)cc1`, in that order: 15.6%, 2.59% and -14.55%.
For `CCc1nnc2ccc(S(=O)(=O)N(Cc3cccc(OC)c3)c3cccc(F)c3)cn12`, the Inhibition in assay [1] is given as 10.63%; in assay [2], 2.06%; in assay [3], -7.44%.
Regarding `COC(=O)c1ccc(CN(c2cccc(C)c2)S(=O)(=O)c2cccn3c(C)nnc23)o1`, the Inhibition in assay [1] was 9.19%; in assay [2], 2.2%; in assay [3] it was -7.03%.
In the case of `Cc1nnc2c(S(=O)(=O)N(Cc3ccccc3Cl)c3ccc(F)c(F)c3)cccn12`, the Inhibition in assay [1] is given as 13.53%; in assay [2], 0.59%; in assay [3] it was -7.47%.
For `Cc1ccc(N(Cc2ccccc2F)S(=O)(=O)c2ccc3nncn3c2)cc1`, in that order: -0.06%, 0.13% and -11.13%.
On the same counts, the results for `CCOc1ccccc1NC(=O)Cn1c(=O)c2nnc(C(C)C)n2c2ccccc21` are 4.41%, 1.06% and -2.8%.
For `Cc1ccc(Oc2nccn3c(=O)n(CC(=O)Nc4ccccc4F)nc23)cc1`, in that order: 2.86%, 5.88% and -5.76%.
As to `CCOC(=O)c1ccccc1NC(=O)Cn1c(=O)c2nnc(C(C)C)n2c2ccccc21`, the values for the Inhibition in assay [1], in assay [2] and in assay [3] were 12%, 1.04% and -21.33%, respectively.
Regarding `COc1cccc(CNC(=O)CCc2nnc3ccc(-c4ccc(C)cc4)nn23)c1`, the Inhibition in assay [1] is 5.64%; in assay [2], 2.05%; in assay [3] it was -1.51%.
On the same counts, the results for `Cc1ccc(Sc2nccn3c(=O)n(CC(=O)N4CCN(c5ccc(F)cc5)CC4)nc23)c(C)c1` are -6.63%, 1.39% and -106.74%.
On the same counts, the results for `COc1ccc(NC(=O)Cn2nc3ccc(-c4ccc(Cl)cc4)nn3c2=O)cc1` are 12.68%, 0.32% and -12.45%.
With `CCCCN(CC)c1ccc2nnc(CCc3nc(-c4ccc(OCc5ccccc5)cc4)no3)n2n1`, the Inhibition is given as 10.12% in assay [1], 5.5% in assay [2] and -16.46% in assay [3].
On the same counts, the results for `CCc1nnc2c(SCC(=O)Nc3cccc(Br)c3)nc3ccccc3n12` are 4.36%, 4.07% and -27.47%.
As for `CCc1ccc(Cn2c(=O)c3sccc3n3c(=O)n(Cc4c(F)cccc4Cl)nc23)cc1`, the Inhibition in assay [1] is recorded as 5.71%; in assay [2], 1.83%; in assay [3], -25.59%.
On the same counts, the results for `CSc1cccc(NC(=O)Cn2nc3ccc(SC4CCCCC4)nn3c2=O)c1` are 4.23%, 0.23% and -8.34%.
